Composite z-score, z-score and composite Z-score data for six compounds are collected here from PubChem BioAssay.

Active and inactive are the calls of the source.

Assay [1] has as its system Human papillomavirus type 1a protein E7 (residues 44-93). Briefly: small molecules binding HPV E7 44-93 – biochemical, small-molecule microarray, residues 44-93, 635 nm fluorescence, primary screen (AID 1108).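 Also: E7 fragment applied at 1 µg/mL in TBST for 1 h at 4 C; score combines spot fluorescence with its signal to noise ratio.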 The settings on record: fluorescence 635 nm, higher = more signal.
Assay [2] is described as follows: hepatitis C replication reporter changes, two-sided – Huh7 cells, luciferase reporter, HCV replication inhibitor project, primary screen (AID 1109).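 Also: huh7 hepatoma cells harbouring a luciferase neomycin HCV replicon reporter; luciferase luminescence as measure of HCV replicon replication; test concentration not given here.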 As to conditions: Huh7 HCV replicon luciferase reporter, 48 h; higher = more signal.
In assay [3] the target is Left-right determination factor 2 (Homo sapiens) (UniProt O00292). Briefly: small molecules binding LEFTY2 protein – biochemical, small-molecule microarray, 635 nm fluorescence scan, primary screen (AID 1110). The settings on record: higher = more signal.
Chain of Left-right determination factor 2 (Homo sapiens) (O00292 whole entry, looked up): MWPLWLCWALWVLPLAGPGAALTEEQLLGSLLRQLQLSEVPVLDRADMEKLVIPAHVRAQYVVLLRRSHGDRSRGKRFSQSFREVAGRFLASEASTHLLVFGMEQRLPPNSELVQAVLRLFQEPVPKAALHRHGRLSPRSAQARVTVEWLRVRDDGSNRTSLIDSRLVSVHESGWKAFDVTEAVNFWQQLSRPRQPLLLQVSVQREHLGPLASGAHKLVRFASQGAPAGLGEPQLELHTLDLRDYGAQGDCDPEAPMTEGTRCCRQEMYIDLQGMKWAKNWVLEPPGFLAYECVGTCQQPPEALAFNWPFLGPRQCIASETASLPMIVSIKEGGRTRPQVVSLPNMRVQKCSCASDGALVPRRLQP
Assay [4] concerns the target Calmodulin-1 (Homo sapiens) (UniProt P0DP23). Briefly: small molecules binding calmodulin-1 with EGTA – biochemical, small-molecule microarray, Cy5-labelled CALM1, profiling panel (AID 1111).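 Also: labelled calmodulin applied in Tris saline Tween buffer holding calcium plus EGTA and DTT.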 As to conditions: Cy5-CALM1 binding fluorescence, higher = more signal.
Assay [5] shares this target. Briefly: small molecules binding Ca-loaded calmodulin-1 – biochemical, small-molecule microarray, Cy5-labelled CALM1, plus calcium, artefact control for SMM control-protein annotation, profiling panel (AID 1112).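 Also: score merges spot fluorescence with signal to noise from triplicate slides.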 As to conditions: Cy5-CALM1 binding fluorescence, higher = more signal.
The nature of assay [6]: probe aWnt5a binding to arrayed compounds – biochemical, biotinylated probe, 635/667 nm fluorescence, primary screen (AID 1113).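 Also: score merges 667 nm fluorescence intensity with signal-to-noise per printed feature.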 The settings on record: small-molecule microarray, higher = more signal.
Assay [7] is described as follows: probe aShh binding to arrayed compounds – biochemical, biotinylated probe, 635/667 nm fluorescence, primary screen (AID 1114).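 Also: probe is biotin-labelled aShh protein from a stem cell growth factor screen; measures binding of labelled protein to compounds printed on the slide; score merges feature fluorescence at 667 nm with signal-to-noise.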 As to conditions: small-molecule microarray, higher = more signal.
Assay [8] is described as follows: probe aNog binding to arrayed compounds – biochemical, biotinylated probe, 635/667 nm fluorescence, primary screen (AID 1115).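 Also: probe is biotinylated aNog protein used at 0.15 µg/mL for 1 h at 4 C; z-score combines 667 nm fluorescence of each spot with its signal to noise.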 As to conditions: small-molecule microarray, higher = more signal.
Assay [9] concerns the target Torsin-1A-interacting protein 1 (Homo sapiens) (UniProt Q5JTV8). Briefly: compound microarray binding of lysate hLAP1 – cell lysate, small-molecule microarray, COS7 lysate, 635/667 nm fluorescence, primary screen (AID 1116). As to conditions: 635 nm fluorescence, higher = more signal.
Assay [10] addresses Alpha-bungarotoxin (Bungarus multicinctus) (UniProt P60615). Briefly: compounds binding labelled alpha-BTX control protein – biochemical, small-molecule microarray, Alexa647 label, 635/667 nm fluorescence, artefact control for SMM control protein annotation, profiling panel (AID 1117). The settings on record: alpha-BTX-A647 binding fluorescence, higher = more signal.
For another assay, the target named is Albumin (Bos taurus) (UniProt P02769). Briefly: compounds binding labelled BSA control protein – biochemical, small-molecule microarray, Alexa647 label, 635/667 nm fluorescence, artefact control for SMM control protein annotation, profiling panel (AID 1118).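 Also: score merges 667 nm emission intensity and signal-to-noise per printed compound spot.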 The settings on record: BSA-A647 binding, fluorescence 635 nm, higher = more signal.
Chain of Albumin (Bos taurus) (P02769 whole entry, looked up): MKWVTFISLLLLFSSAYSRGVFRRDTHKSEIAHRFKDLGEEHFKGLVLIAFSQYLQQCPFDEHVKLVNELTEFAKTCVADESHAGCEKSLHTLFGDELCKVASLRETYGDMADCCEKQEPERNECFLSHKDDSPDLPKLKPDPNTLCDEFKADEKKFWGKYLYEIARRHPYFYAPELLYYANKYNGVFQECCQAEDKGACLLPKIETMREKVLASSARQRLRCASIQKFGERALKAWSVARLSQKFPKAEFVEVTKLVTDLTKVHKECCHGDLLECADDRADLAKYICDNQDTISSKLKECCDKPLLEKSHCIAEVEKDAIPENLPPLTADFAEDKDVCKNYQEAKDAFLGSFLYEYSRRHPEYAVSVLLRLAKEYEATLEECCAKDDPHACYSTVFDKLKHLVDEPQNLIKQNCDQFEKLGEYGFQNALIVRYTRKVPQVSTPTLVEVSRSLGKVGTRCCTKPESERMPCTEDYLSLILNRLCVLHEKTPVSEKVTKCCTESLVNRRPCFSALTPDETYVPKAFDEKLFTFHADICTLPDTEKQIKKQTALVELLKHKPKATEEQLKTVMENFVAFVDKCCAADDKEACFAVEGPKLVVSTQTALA
Assay [11] can be described thus: probe aXIP binding to arrayed compounds – biochemical, NeuroSMM set, 635/667 nm fluorescence, primary screen (AID 1119).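 Also: probe is the protein aXip251-270 applied at 1 µg/mL to compound-printed slides; binding of probe to printed compounds measured as 667 nm fluorescence plus signal to noise.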 As to conditions: small-molecule microarray, higher = more signal, called active from +8 up or from −8 down.
The nature of assay [12]: probe aNOTCH3 binding on compound microarray – biochemical, small-molecule microarray, 635/667 nm fluorescence, primary screen (AID 1120).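 Also: probe is a biotin-tagged antibody raised against NOTCH3 rather than NOTCH3 protein; score merges spot fluorescence near 667 nm with spot signal to noise.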 As to conditions: higher = more signal.
Assay [13] is described as follows: probe aNOTCH2 binding on compound microarray – biochemical, small-molecule microarray, 635/667 nm fluorescence, primary screen (AID 1121).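 Also: score merges feature fluorescence read at 667 nm with its signal to noise.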 The settings on record: higher = more signal.
The target in assay [14] is Carbonic anhydrase 2 (Homo sapiens) (UniProt P00918). Briefly: compounds binding carbonic anhydrase 2 – biochemical, small-molecule microarray, Alexa647-labelled CAII, profiling panel (AID 1122). As to conditions: CAII-A647 binding fluorescence, higher = more signal.
Assay [15] in a line: COS7 lysate on small-molecule microarray, probe aHis, 635 nm (AID 1123).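 Also: z-score combines 667nm fluorescence intensity with signal-to-noise per printed compound spot.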 As to conditions: COS7 cell lysate, fluorescence, higher = more signal.
Assay [16] can be described thus: probe aLAP1 signal on lysate-treated microarray – cell lysate, small-molecule microarray, COS7 lysate, primary screen (AID 1124).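 Also: lysate comes from COS7 cells expressing LAP1 and is applied at 0.3 µg/mL; score merges spot fluorescence near 667 nm with signal-to-noise over triplicate slides.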 The settings on record: probe aLAP1, fluorescence, higher = more signal.
For a further assay, the system named is Sam68 (KHDRBS1). Briefly: compounds binding KHDRBS1 protein – biochemical, small-molecule microarray, 635 nm fluorescence, primary screen (AID 1125).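 Also: score merges 667 nm channel intensity with signal to noise over triplicate slides.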 The settings on record: higher = more signal.
Assay [17] deals with Chordin-like protein 2 (CHRDL2). Briefly: compounds binding chordin-like 2 – biochemical, small-molecule microarray, 635 nm fluorescence, primary screen (AID 1126).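 Also: printed compound slides probed with Chrdl2 protein at 4 µg/mL for 1 h at 4 C; score merges 667 nm emission intensity with signal to noise over three replicate slides.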 The settings on record: fluorescence 635 nm, higher = more signal.
Assay [18] concerns the target Concanavalin-A (Canavalia ensiformis) (UniProt P02866). Briefly: compounds binding concanavalin A lectin – biochemical, small-molecule microarray, Alexa647 label, 635 nm, artefact control for SMM control protein annotation, primary screen (AID 1127).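 Also: z combines 667 nm emission intensity with signal-to-noise across three replicate slides.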 As to conditions: ConA-A647 binding fluorescence, higher = more signal.

Chain of Torsin-1A-interacting protein 1 (Homo sapiens) (Q5JTV8 whole entry, looked up): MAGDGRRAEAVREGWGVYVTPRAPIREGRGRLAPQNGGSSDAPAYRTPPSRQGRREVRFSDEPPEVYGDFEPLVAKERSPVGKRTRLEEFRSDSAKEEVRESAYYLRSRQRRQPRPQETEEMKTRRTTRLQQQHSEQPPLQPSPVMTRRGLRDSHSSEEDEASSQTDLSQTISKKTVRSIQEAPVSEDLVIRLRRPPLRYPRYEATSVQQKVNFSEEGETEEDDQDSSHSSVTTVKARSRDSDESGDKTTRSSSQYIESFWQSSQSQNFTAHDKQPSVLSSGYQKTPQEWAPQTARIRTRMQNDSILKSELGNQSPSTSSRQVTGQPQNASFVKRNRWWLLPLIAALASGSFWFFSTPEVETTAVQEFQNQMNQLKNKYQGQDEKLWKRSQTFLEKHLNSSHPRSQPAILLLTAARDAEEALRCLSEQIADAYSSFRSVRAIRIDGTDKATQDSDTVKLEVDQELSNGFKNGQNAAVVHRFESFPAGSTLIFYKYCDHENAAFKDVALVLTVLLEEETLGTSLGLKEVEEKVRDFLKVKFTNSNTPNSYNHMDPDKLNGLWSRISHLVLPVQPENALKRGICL
Chain of Concanavalin-A (Canavalia ensiformis) (P02866 whole entry, looked up): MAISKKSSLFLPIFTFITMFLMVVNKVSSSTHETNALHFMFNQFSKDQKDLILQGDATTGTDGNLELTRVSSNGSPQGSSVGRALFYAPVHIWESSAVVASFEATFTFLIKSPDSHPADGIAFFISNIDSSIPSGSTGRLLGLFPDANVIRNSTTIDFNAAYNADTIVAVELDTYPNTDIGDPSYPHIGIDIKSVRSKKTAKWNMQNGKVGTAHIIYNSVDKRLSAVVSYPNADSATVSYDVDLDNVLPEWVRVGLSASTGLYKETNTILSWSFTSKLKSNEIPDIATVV
Chain of Alpha-bungarotoxin (Bungarus multicinctus) (P60615 whole entry, looked up): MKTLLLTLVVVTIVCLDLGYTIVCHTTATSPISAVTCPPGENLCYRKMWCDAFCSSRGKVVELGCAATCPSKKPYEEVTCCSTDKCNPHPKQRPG

For `COC(=O)CC=C[C@@H](C)[C@@H](C=NOC[C@@H](O)COCc1ccco1)OC`, the composite z-score in [1] was 0.134; in assay [3] it was 0.999; in [4], -0.809; in assay [5], -2.21; in assay [6], -0.172; in [7] it was -0.243. Besides, the composite z-score was -0.353 in assay [8]; 0.329 in assay [9]; -0.741 in assay [10]; -0.15 with Albumin (Bos taurus); -0.262 in [12]; -0.14 in [13]. The composite z-score is -0.134 in [14]; -0.452 in [15]; 0.0649 in [16]; -0.684 in the assay on Sam68 (KHDRBS1); 1.36 in assay [17]; -0.619 in [18]. The compound also had a z-score in [2] of 0.674. For the same compound, the composite Z-score in assay [11] was -2 (inactive).
As for `COC(=O)[C@H](C)NC(=O)CCC1CC(OC(=O)NCCc2ccc(F)cc2)CC2(CCCC(COC(=O)NCc3ccccc3)O2)O1` (stereo not given in full), the composite z-score in assay [1] was 1.32; in assay [3], 0.816; in assay [4], 0.516; in [5] it was -0.796; in assay [6], -0.141; in assay [7] it was -0.221. Further, the composite z-score in assay [8] is -0.384; in assay [9], 0.708; in [10] it was 0.574; in the assay with Albumin (Bos taurus) it was 0.431; in [12] it was -0.0511; in assay [13], -0.208. Also, the composite z-score in assay [14] was 0.266; in assay [15] it was 0.253; in [16], -0.0955; in the assay with Sam68 (KHDRBS1), 1.31; in [17] it was 0.774; in [18], 0.619. Further, the z-score in [2] was -1.18. Besides, in [11], the composite Z-score is 0.0852 (inactive).
On to `O=C1C[C@@H](O)[C@@H](O)[C@@H]2[C@@H]3C(=O)N(c4ccc(F)cc4F)C(=O)[C@@H]3CC[C@H]12`, for which the composite z-score was 0.473 in assay [1]; 0.681 in assay [3]; -0.134 in assay [4]; -0.519 in assay [5]; -0.0718 in [6]; -0.18 in assay [7]. Moreover, the composite z-score is -0.213 in assay [8]; 0.82 in assay [9]; 0.0317 in [10]; 0.422 with Albumin (Bos taurus); 0.0257 in [12]; -0.102 in assay [13]. Besides, the composite z-score in assay [14] was 0.104; in assay [15], 0.517; in assay [16] it was 0.0172; with Sam68 (KHDRBS1), 0.495; in assay [17], 0.571; in assay [18], 0.44. In assay [2], this compound displayed a z-score of -0.313. Also, the composite Z-score in [11] is -0.0025 (inactive).
Regarding `COC(=O)[C@H](C)NC(=O)CC=C[C@@H](C)[C@@H]1C=C[C@H](O)[C@@H](CO)O1`, the composite z-score in assay [1] is 0.075; in assay [3], 1.14; in assay [4], -0.698; in [5], -1.35; in assay [6], -0.0799; in assay [7], -0.0474. For the same compound, the composite z-score in assay [8] was -0.0926; in [9], 0.326; in assay [10], -0.392; with Albumin (Bos taurus), -0.453; in assay [12], -0.0932; in assay [13], -0.237. Moreover, the composite z-score is -0.114 in [14]; -0.346 in assay [15]; -0.0681 in [16]; 0.457 with Sam68 (KHDRBS1); 1.33 in assay [17]; -0.174 in assay [18]. In assay [2], this compound registered a z-score of -0.0833. For the same compound, in assay [11], the composite Z-score was -0.0756 (inactive).
As for `COC(=O)CC=C[C@@H](C)[C@@H](C=NOC[C@@H](C)[C@H](OCc1ccccc1)C(C)C)NS(=O)(=O)c1ccc(C)cc1`, the composite z-score was -0.482 in [1]; 0.21 in [3]; -1.51 in assay [4]; -1.26 in assay [5]; -0.148 in assay [6]; -0.0977 in assay [7]. The composite z-score in assay [8] was -0.541; in assay [9], 0.161; in assay [10], -1.25; with Albumin (Bos taurus), -1.05; in assay [12], -0.161; in [13] it was -0.216. The composite z-score in assay [14] is -0.351; in assay [15] it was -0.342; in assay [16], 0.102; in the assay with Sam68 (KHDRBS1) it was -0.135; in assay [17], 0.271; in assay [18] it was -0.596. In assay [2], this compound registered a z-score of -1.44. Also, the composite Z-score in assay [11] is 0.216 (inactive).
With `O=C1[C@H]2CCn3c(=O)n(-c4ccccc4)c(=O)n3[C@H]2[C@H](O)[C@@H]2O[C@H]12`, the composite z-score in [1] is -0.453; in [3] it was 0.33; in assay [4] it was -0.14; in assay [5] it was -0.391; in assay [6] it was -0.247; in [7], -0.124. Also, the composite z-score is -0.0428 in assay [8]; 0.085 in [9]; 0.658 in assay [10]; 0.0407 with Albumin (Bos taurus); -0.177 in [12]; -0.0651 in assay [13]. The composite z-score is 0.0463 in assay [14]; 0.178 in [15]; -0.34 in assay [16]; -0.319 in the assay on Sam68 (KHDRBS1); 0.37 in assay [17]; 0.218 in [18]. In addition, the z-score in [2] was -0.687. The composite Z-score in assay [11] is -0.916 (inactive).
